Data reported in article PMC13541613, “GHT-SELEX demonstrates unexpectedly high intrinsic sequence specificity and complex DNA binding of many human transcription factors”.

What was measured:
Assay in all cases: HT-SELEX; 20 mM HEPES pH 7, 140 mM KCl, 5 mM NaCl, 1 mM K2HPO4, 2 mM MgSO4, 100 uM EGTA, ZnSO4, 0.1% Tween20; room temperature, 1 h; high values mean tight binding
Details in all cases: protein: ivt; tags: eGFP (N-terminal); dsDNA, one strand shown
ZNF721 full-length = ZNF721 full-length (Homo sapiens, UniProt Q8TF20-2 1-923)
ZNF721 full-length, sequence (Q8TF20 other isoform, or with tags, fused parts or gaps): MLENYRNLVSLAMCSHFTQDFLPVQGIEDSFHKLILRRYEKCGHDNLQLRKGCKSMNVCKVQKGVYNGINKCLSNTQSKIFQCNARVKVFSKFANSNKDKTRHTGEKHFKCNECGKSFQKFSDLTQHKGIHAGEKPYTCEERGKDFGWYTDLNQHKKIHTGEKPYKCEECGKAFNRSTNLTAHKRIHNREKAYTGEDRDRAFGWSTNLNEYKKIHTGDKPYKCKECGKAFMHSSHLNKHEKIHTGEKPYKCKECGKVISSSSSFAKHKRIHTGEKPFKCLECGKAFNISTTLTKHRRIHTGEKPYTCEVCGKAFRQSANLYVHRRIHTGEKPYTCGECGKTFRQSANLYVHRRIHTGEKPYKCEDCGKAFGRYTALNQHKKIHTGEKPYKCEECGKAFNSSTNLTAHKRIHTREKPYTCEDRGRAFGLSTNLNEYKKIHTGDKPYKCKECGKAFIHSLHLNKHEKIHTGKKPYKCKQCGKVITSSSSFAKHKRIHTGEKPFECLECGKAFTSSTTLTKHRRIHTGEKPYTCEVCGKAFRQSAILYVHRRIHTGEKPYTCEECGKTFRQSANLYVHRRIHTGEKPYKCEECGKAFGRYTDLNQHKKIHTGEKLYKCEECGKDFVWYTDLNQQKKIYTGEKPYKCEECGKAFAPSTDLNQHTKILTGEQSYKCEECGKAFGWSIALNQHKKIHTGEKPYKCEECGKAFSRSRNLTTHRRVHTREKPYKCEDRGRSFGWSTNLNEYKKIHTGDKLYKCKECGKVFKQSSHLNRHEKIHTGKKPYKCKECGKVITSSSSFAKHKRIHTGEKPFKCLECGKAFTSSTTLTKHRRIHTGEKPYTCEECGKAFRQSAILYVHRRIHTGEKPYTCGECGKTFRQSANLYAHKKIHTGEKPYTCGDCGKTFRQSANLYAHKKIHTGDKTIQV
Summary of the method: (§1)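 Full-length or DNA-binding-domain forms of a tagged transcription factor were produced in HEK293 lysate or cell-free extract and immobilised on beads. Incubation with a randomized 40-base DNA library ran for 1 h at room temperature in HEPES/KCl low-stringency buffer with Tween20, after which bound DNA was washed, heat-eluted, PCR-amplified over successive cycles and Illumina-sequenced. Binding strength is given as the relative k-mer count in selected reads, higher for tighter binding.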

ZNF721 DBD1 = ZNF721 DBD1 (Homo sapiens, UniProt Q8TF20-2 29-461)
ZNF721 DBD1, sequence (Q8TF20 17-449): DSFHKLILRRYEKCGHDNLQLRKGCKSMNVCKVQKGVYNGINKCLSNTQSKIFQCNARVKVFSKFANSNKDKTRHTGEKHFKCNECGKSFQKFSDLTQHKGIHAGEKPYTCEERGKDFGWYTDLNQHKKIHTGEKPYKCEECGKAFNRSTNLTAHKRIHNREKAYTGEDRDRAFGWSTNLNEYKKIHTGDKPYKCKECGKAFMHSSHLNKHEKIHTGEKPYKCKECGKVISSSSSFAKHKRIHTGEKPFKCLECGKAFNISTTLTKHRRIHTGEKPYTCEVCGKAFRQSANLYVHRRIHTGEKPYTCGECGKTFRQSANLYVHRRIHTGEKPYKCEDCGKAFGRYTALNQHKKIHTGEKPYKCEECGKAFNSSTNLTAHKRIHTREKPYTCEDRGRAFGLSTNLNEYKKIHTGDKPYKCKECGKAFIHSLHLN
Summary of the method: as §1

ZNF721 DBD2 = ZNF721 DBD2 (Homo sapiens, UniProt Q8TF20-2 395-923)
ZNF721 DBD2, sequence (Q8TF20 383-911): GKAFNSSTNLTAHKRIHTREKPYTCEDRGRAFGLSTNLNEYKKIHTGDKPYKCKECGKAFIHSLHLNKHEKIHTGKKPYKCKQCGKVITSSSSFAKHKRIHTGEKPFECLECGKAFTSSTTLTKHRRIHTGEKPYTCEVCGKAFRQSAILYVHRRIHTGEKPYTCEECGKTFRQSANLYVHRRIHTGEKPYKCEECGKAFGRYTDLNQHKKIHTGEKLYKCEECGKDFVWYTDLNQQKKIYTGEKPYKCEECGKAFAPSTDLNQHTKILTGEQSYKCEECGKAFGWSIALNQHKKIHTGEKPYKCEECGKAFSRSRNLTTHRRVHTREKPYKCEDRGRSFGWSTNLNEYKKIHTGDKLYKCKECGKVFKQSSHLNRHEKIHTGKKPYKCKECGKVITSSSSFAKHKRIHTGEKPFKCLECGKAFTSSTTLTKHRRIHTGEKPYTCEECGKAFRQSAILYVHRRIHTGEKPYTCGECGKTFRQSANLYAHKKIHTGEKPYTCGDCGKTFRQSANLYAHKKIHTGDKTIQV
Summary of the method: as §1

Sequence | binding signal (ZNF721 full-length) | binding signal (ZNF721 DBD1) | binding signal (ZNF721 DBD2)
CCACCGCCCA | 0.131 relative 10-mer count | 0.00477 relative 10-mer count | 0.00575 relative 10-mer count
ACCCCCACCG | 0.102 relative 10-mer count | 0.00367 relative 10-mer count | 0.00336 relative 10-mer count
AAAGCGTACC | 0.109 relative 10-mer count | 0.0281 relative 10-mer count | 0.0144 relative 10-mer count
CCGCCACCCC | 0.307 relative 10-mer count | 0.0102 relative 10-mer count | 0.0018 relative 10-mer count
CACCCTACCC | 0.107 relative 10-mer count | 0.00408 relative 10-mer count | 0.00491 relative 10-mer count
CCCAAAAAAA | 0.149 relative 10-mer count | 0.0067 relative 10-mer count | 0.0681 relative 10-mer count
CAGGGTGGGG | 0.111 relative 10-mer count | 0.00399 relative 10-mer count | 0.00384 relative 10-mer count
CACCGCCCAC | 0.123 relative 10-mer count | 0.00482 relative 10-mer count | 0.00372 relative 10-mer count
GCCCCCCCCC | 0.112 relative 10-mer count | 0.00367 relative 10-mer count | 0.00276 relative 10-mer count
GCACCACCCC | 0.103 relative 10-mer count | 0.00358 relative 10-mer count | 0.00815 relative 10-mer count
CCCCACACCA | 0.118 relative 10-mer count | 0.00417 relative 10-mer count | 0.00575 relative 10-mer count
CCCTCCCCAC | 0.217 relative 10-mer count | 0.00977 relative 10-mer count | 0.00863 relative 10-mer count
CGACCCACCC | 0.126 relative 10-mer count | 0.00477 relative 10-mer count | 0.00324 relative 10-mer count
CCCCACCTCC | 0.24 relative 10-mer count | 0.0128 relative 10-mer count | 0.00575 relative 10-mer count
CTCCCCCCTC | 0.108 relative 10-mer count | 0.00605 relative 10-mer count | 0.00336 relative 10-mer count
CCACCCCAAC | 0.162 relative 10-mer count | 0.00601 relative 10-mer count | 0.00659 relative 10-mer count
CGCTTTTTTC | 0.258 relative 10-mer count | 0.0622 relative 10-mer count | 0.0303 relative 10-mer count
CACCATCCCC | 0.118 relative 10-mer count | 0.00468 relative 10-mer count | 0.003 relative 10-mer count
CCCCCACCCC | 0.44 relative 10-mer count | 0.0205 relative 10-mer count | 0.00276 relative 10-mer count
CAGAAAAAAG | 0.147 relative 10-mer count | 0.0308 relative 10-mer count | 0.0475 relative 10-mer count

Sequence | binding signal (ZNF721 full-length) | binding signal (ZNF721 DBD1) | binding signal (ZNF721 DBD2)
CCACCCCATC | 0.11 relative 10-mer count | 0.00509 relative 10-mer count | 0.00791 relative 10-mer count
CCCGCCTCCC | 0.183 relative 10-mer count | 0.00954 relative 10-mer count | 0.00156 relative 10-mer count
GGTGGTGGGA | 0.157 relative 10-mer count | 0.00784 relative 10-mer count | 0.00455 relative 10-mer count
CCATCCACCC | 0.109 relative 10-mer count | 0.00578 relative 10-mer count | 0.00467 relative 10-mer count
CCTCCCACCC | 0.255 relative 10-mer count | 0.0139 relative 10-mer count | 0.00599 relative 10-mer count
AAAGCAGCGT | 0.371 relative 10-mer count | 0.00115 relative 10-mer count | 0.512 relative 10-mer count
CACCACCCTC | 0.111 relative 10-mer count | 0.00537 relative 10-mer count | 0.00419 relative 10-mer count
AGGGAGGGGG | 0.15 relative 10-mer count | 0.00628 relative 10-mer count | 0.00384 relative 10-mer count
CACCCCGACC | 0.113 relative 10-mer count | 0.00335 relative 10-mer count | 0.00216 relative 10-mer count
AGGTGGGGGG | 0.157 relative 10-mer count | 0.0067 relative 10-mer count | 0.00527 relative 10-mer count
CCCACCCCTC | 0.188 relative 10-mer count | 0.01 relative 10-mer count | 0.00527 relative 10-mer count
ACCCCCACCC | 0.267 relative 10-mer count | 0.0108 relative 10-mer count | 0.0036 relative 10-mer count
CCCACCTCCC | 0.339 relative 10-mer count | 0.017 relative 10-mer count | 0.00551 relative 10-mer count
CCCGACCCCC | 0.178 relative 10-mer count | 0.00628 relative 10-mer count | 0.00144 relative 10-mer count
GTGGGGTGGA | 0.103 relative 10-mer count | 0.00573 relative 10-mer count | 0.00539 relative 10-mer count
CCTGCCCCCC | 0.103 relative 10-mer count | 0.00454 relative 10-mer count | 0.00132 relative 10-mer count
CGCCACCCCC | 0.212 relative 10-mer count | 0.00706 relative 10-mer count | 0.0024 relative 10-mer count
CCCCCAGCCC | 0.146 relative 10-mer count | 0.00587 relative 10-mer count | 0.00252 relative 10-mer count
CCGAAAAAAG | 0.106 relative 10-mer count | 0.016 relative 10-mer count | 0.0415 relative 10-mer count
CCCGACCACC | 0.125 relative 10-mer count | 0.00491 relative 10-mer count | 0.00372 relative 10-mer count

Sequence | binding signal (ZNF721 full-length) | binding signal (ZNF721 DBD1) | binding signal (ZNF721 DBD2)
CACCCAACCC | 0.123 relative 10-mer count | 0.005 relative 10-mer count | 0.00252 relative 10-mer count
CCCCACCCCA | 0.297 relative 10-mer count | 0.0112 relative 10-mer count | 0.00288 relative 10-mer count
CACCCGCCCC | 0.188 relative 10-mer count | 0.0066 relative 10-mer count | 0.00108 relative 10-mer count
GCCCACCACC | 0.17 relative 10-mer count | 0.00688 relative 10-mer count | 0.00336 relative 10-mer count
CGAAAAAAAA | 0.137 relative 10-mer count | 0.0159 relative 10-mer count | 0.0695 relative 10-mer count
ACCCGCCCCA | 0.109 relative 10-mer count | 0.00307 relative 10-mer count | 0.0012 relative 10-mer count
CAACCCCCAC | 0.108 relative 10-mer count | 0.00417 relative 10-mer count | 0.00216 relative 10-mer count
CACCCCCCCC | 0.217 relative 10-mer count | 0.00789 relative 10-mer count | 0.00384 relative 10-mer count
CACCCCCTCC | 0.159 relative 10-mer count | 0.00899 relative 10-mer count | 0.00719 relative 10-mer count
AAAAGCTATC | 0.233 relative 10-mer count | 0.129 relative 10-mer count | 0.00168 relative 10-mer count
CACCACCCAC | 0.206 relative 10-mer count | 0.0105 relative 10-mer count | 0.0119 relative 10-mer count
ACCCCGCCAC | 0.107 relative 10-mer count | 0.00482 relative 10-mer count | 0.00264 relative 10-mer count
GAAGCGTACC | 0.104 relative 10-mer count | 0.0792 relative 10-mer count | 0.0018 relative 10-mer count
CCTCCCACCA | 0.115 relative 10-mer count | 0.00784 relative 10-mer count | 0.00491 relative 10-mer count
CACCCCAACC | 0.142 relative 10-mer count | 0.0061 relative 10-mer count | 0.00407 relative 10-mer count
AAAAAGAAGC | 0.126 relative 10-mer count | 0.0301 relative 10-mer count | 0.0126 relative 10-mer count
CACCCCGCCC | 0.205 relative 10-mer count | 0.00656 relative 10-mer count | 0.003 relative 10-mer count
CCCCCGCACC | 0.146 relative 10-mer count | 0.00527 relative 10-mer count | 0.00419 relative 10-mer count
GGCGGGGGGA | 0.126 relative 10-mer count | 0.00619 relative 10-mer count | 0.0024 relative 10-mer count
AGTGTATCCA | 0.248 relative 10-mer count | 0.11 relative 10-mer count | 0.197 relative 10-mer count
